Source: PubChem BioAssay
Activity calls are given as the source filed them.

Assays:
[1] = E. coli DRC41 culture turbidity changes, primary screen, E. coli filamentation inducer project, strain DRC41, OD650, 48 h (AID 1152);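 note: E. coli MC1000 strain DRC41 lacking acrAB efflux pump and sulA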; details: E. coli DRC41 (acrAB sulA), higher = more signal, called active from +8 up or from −8 down
[2] = small-molecule binders of probe aLefty1, primary screen, biochemical, small-molecule microarray, 635/667 nm fluorescence (AID 1153); details: higher = more signal;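 note: score merges spot fluorescence with signal-to-noise ratio from the scanned slide images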
[3] = PSAC antagonists in infected red cells, primary screen, cell-based, P. falciparum Indochina, OD700, 1 h (AID 1154); details: P. falciparum Indochina infected RBC osmotic lysis, higher = more signal, called active from +8 up or from −8 down
[4] = PSAC antagonists in infected red cells, primary screen, cell-based, P. falciparum Indochina, OD700, 2 h (AID 1155);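 note: lysis reports solute entry through the parasite surface anion channel PSAC; channel blockers reduce lysis of infected cells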; details: P. falciparum Indochina infected erythrocytes, osmotic lysis OD700; higher = more signal, called active from +8 up or from −8 down
[5] = osmotic lysis modulators in infected erythrocytes, primary screen, PSAC antagonist project, cell-based, P. falciparum Indochina, OD700, 3 h (AID 1156); details: higher = more signal, called active from +8 up or from −8 down
[6] = PSAC antagonists in infected red cells, primary screen, cell-based, P. falciparum Indochina, OD700, 18 h (AID 1157); details: P. falciparum Indochina infected erythrocytes, osmotic lysis OD700, 18 h; higher = more signal, called active from +8 up or from −8 down
[7] = modulators of S6 phosphorylation in cells, primary screen, cell-based, A549, cytoblot, luminescence, serum-stimulated (AID 1158); details: A549 phospho-S6 cytoblot, 5 h, higher = more signal;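 note: serum-stimulated A549 lung adenocarcinoma cells; signal is phosphorylated S6 detected by cytoblot immunostaining with HRP secondary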
[8] = molecular target: NADPH oxidase 2 (Homo sapiens) (UniProt P04839); test: NOX2-dependent H2O2 signal modulators, primary screen, NOX inhibitor project, cell-based, HEK293-NOX2, PMA-stimulated, Amplex Red fluorescence (AID 1159); details: 45 min, higher = more signal, called active from +8 up or from −8 down; note: test concentration not given here
[9] = molecular target: NADPH oxidase 4 (Homo sapiens) (UniProt Q9NPH5); test: NOX4-dependent H2O2 signal modulators, primary screen, NOX inhibitor project, cell-based, HEK293-NOX4, tetracycline-induced, Amplex Red fluorescence (AID 1160); details: 45 min, higher = more signal, called active from +8 up or from −8 down
[10] = molecular target: NADPH oxidase 5 (Homo sapiens) (UniProt Q96PH1); test: NOX5-dependent H2O2 signal modulators, primary screen, NOX inhibitor project, cell-based, HEK293-NOX5, Amplex Red fluorescence (AID 1161); details: HEK293-NOX5, ionomycin, 45 min, higher = more signal
Sequence of NADPH oxidase 5 (Homo sapiens) (Q96PH1 whole entry, looked up): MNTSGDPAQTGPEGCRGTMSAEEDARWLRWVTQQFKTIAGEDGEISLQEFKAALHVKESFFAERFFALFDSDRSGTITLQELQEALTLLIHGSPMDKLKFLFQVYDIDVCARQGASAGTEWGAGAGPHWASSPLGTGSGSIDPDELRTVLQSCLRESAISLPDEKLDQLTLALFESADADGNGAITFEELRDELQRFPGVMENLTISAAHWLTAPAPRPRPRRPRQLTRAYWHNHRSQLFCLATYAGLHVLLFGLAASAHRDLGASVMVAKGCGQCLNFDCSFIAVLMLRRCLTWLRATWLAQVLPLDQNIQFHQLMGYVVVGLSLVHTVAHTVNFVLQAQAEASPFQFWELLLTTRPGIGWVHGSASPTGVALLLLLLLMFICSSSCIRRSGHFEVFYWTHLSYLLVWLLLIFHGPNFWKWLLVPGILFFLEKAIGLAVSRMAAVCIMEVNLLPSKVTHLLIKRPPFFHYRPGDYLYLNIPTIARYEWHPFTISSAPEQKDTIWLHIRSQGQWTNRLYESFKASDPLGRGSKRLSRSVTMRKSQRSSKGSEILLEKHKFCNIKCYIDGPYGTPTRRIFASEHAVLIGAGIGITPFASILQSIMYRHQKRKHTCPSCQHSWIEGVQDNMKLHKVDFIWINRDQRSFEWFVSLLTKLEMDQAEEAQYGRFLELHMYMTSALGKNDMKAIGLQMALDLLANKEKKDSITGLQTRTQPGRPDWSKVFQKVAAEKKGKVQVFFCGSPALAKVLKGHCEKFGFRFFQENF

Sequence of NADPH oxidase 4 (Homo sapiens) (Q9NPH5 whole entry, looked up): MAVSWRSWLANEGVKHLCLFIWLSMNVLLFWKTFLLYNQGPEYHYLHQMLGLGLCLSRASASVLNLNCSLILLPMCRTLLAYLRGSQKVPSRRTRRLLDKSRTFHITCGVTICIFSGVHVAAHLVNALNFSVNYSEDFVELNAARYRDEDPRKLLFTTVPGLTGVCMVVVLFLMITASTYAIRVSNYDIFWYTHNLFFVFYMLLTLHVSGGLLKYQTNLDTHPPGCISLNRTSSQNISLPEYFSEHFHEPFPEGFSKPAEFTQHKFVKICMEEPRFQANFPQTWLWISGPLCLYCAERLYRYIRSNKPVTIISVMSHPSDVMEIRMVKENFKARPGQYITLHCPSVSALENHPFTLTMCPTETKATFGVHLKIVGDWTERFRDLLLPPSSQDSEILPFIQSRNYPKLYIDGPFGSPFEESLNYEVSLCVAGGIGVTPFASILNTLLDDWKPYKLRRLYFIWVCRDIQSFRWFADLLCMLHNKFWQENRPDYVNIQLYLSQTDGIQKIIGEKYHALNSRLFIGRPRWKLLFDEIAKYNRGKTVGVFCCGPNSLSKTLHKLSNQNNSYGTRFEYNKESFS
Sequence of NADPH oxidase 2 (Homo sapiens) (P04839 whole entry, looked up): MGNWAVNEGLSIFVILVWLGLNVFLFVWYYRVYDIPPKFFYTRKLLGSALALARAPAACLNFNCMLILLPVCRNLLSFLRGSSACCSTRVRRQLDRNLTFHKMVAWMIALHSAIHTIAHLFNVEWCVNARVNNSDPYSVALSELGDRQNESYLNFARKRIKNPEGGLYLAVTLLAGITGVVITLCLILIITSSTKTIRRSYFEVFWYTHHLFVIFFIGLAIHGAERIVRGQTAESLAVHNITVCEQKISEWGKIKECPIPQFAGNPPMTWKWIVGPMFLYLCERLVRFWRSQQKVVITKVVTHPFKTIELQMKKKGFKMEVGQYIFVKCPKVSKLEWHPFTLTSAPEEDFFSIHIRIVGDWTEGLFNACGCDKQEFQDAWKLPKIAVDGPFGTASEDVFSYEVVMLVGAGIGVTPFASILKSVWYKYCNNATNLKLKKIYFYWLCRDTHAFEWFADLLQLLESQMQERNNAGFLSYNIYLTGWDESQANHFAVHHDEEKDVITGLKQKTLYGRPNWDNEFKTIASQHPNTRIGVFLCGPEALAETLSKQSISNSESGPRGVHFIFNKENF

COc1ccccc1CN1C(=O)c2ccccc2[C@](Cc2ccccc2I)(C(=O)NC(C)C)[C@@H]1c1ccc(CO)cc1
z-score [1]: 0.646 (inactive) | composite z-score [2]: 0.0494 | z-score [3]: 4.1 (inactive) | z-score [4]: 0.644 (inactive) | z-score [5]: 0.632 (inactive) | z-score [6]: 0.621 (inactive) | z-score [7]: 0.0569 | z-score [8]: -2.12 (inactive) | z-score [9]: 0.143 (inactive) | z-score [10]: -2.1

CCOC(=O)C[C@H]1[C@H](OC(=O)c2ccc(-c3ccccc3)cc2)[C@@H](NC(=O)c2ccc3ccccc3c2)c2cc(OCCCO)ccc2N1C(=O)c1ccc2ccccc2n1
z-score [1]: -0.572 (inactive) | composite z-score [2]: 0.302 | z-score [3]: 4.55 (inactive) | z-score [4]: 0.568 (inactive) | z-score [5]: -0.559 (inactive) | z-score [6]: 0.159 (inactive) | z-score [7]: 0.762 | z-score [8]: -1.35 (inactive) | z-score [9]: 0.928 (inactive) | z-score [10]: 0.0885

COCCOC(=O)N1C(=O)[C@@]2(c3ccccc31)[C@H](C(=O)N1CCN(c3ncccn3)CC1)[C@H]1C(=O)O[C@H](c3ccccc3)[C@H](c3ccccc3)N1[C@@H]2c1ccc(OCCO)cc1
z-score [1]: 1.18 (inactive) | composite z-score [2]: -0.244 | z-score [3]: 16.4 (active) | z-score [4]: 3.96 (inactive) | z-score [5]: 0.779 (inactive) | z-score [6]: 1.24 (inactive) | z-score [7]: 0.242 | z-score [8]: 0.351 (inactive) | z-score [9]: 0.798 (inactive) | z-score [10]: 0.55

[N-]=[N+]=Nc1ccccc1[C@@H]1OC(c2ccc(OCCCO)cc2)=N[C@]1(CCS(=O)(=O)c1ccccc1)C(=O)NCCN1CCOCC1
z-score [1]: 0.0992 (inactive) | composite z-score [2]: 0.417 | z-score [3]: 27.4 (active) | z-score [4]: 20.8 (active) | z-score [5]: 1.9 (inactive) | z-score [6]: 0.667 (inactive) | z-score [7]: 1.12 | z-score [8]: -3.49 (inactive) | z-score [9]: -0.729 (inactive) | z-score [10]: -1.84

COCCCNC(=O)[C@@]1(Sc2ccc(C)cc2)CC(=O)N(Cc2cc(C(F)(F)F)cc(C(F)(F)F)c2)[C@@H]1c1ccc(CO)cc1
z-score [1]: 0.154 (inactive) | composite z-score [2]: -0.0559 | z-score [3]: 0.603 (inactive) | z-score [4]: 0.591 (inactive) | z-score [5]: 1.03 (inactive) | z-score [6]: 0.302 (inactive) | z-score [7]: -0.103 | z-score [8]: 0.242 (inactive) | z-score [9]: 0.521 (inactive) | z-score [10]: 0.581

C=CCC(OC(C)=O)[C@@H]1[C@@H](N(Cc2cc3ccccc3o2)C(=O)c2ccc(C)cc2)c2cc(OCCCO)ccc2N1C(=O)Cc1ccc2ccccc2c1 (stereo not given in full)
z-score [1]: 2.52 (inactive) | composite z-score [2]: -0.103 | z-score [3]: 1.49 (inactive) | z-score [4]: 0.434 (inactive) | z-score [5]: -0.884 (inactive) | z-score [6]: 0.283 (inactive) | z-score [7]: 0.866 | z-score [8]: 0.597 (inactive) | z-score [9]: 0.921 (inactive) | z-score [10]: 2.32

C=CC[C@]12N=C(c3ccc(OCCCO)cc3)O[C@H]1c1ccccc1N(C)C2=O
z-score [1]: -0.0028 (inactive) | composite z-score [2]: 1.11 | z-score [3]: 31.9 (active) | z-score [4]: 31.8 (active) | z-score [5]: 4.16 (inactive) | z-score [6]: 3.07 (inactive) | z-score [7]: 0.289 | z-score [8]: -2.49 (inactive) | z-score [9]: -0.582 (inactive) | z-score [10]: -1.8

[N-]=[N+]=NCc1ccccc1C[C@@]1(C(=O)N2CCCCC2)N=C(c2ccc(OCCCO)cc2)O[C@@H]1c1ccccc1N=[N+]=[N-]
z-score [1]: 0.842 (inactive) | composite z-score [2]: -0.126 | z-score [3]: 31.2 (active) | z-score [4]: 30.4 (active) | z-score [5]: 2.6 (inactive) | z-score [6]: 3.27 (inactive) | z-score [7]: -0.0417 | z-score [8]: 1.2 (inactive) | z-score [9]: -0.0332 (inactive) | z-score [10]: -1.27

CN1C(=O)C2C(C1=O)C1C=C(c3ccc(CO)cc3)C2C(c2cccs2)N1Cc1cccc(OC(F)(F)F)c1 (stereo not given)
z-score [1]: -0.652 (inactive) | composite z-score [2]: 0.0999 | z-score [3]: 17.4 (active) | z-score [4]: 3.33 (inactive) | z-score [5]: 1.81 (inactive) | z-score [6]: 1.43 (inactive) | z-score [7]: 0.624 | z-score [8]: -2.71 (inactive) | z-score [9]: -1.35 (inactive) | z-score [10]: -2.6

COCCOC(=O)N1C(=O)[C@@]2(c3cc(C#CC4(O)CCCCCC4)ccc31)[C@H](C(=O)N1CCCCCCC1)[C@H]1C(=O)O[C@H](c3ccccc3)[C@H](c3ccccc3)N1[C@@H]2c1ccc(OCCO)cc1
z-score [1]: 1.08 (inactive) | composite z-score [2]: 2.64 | z-score [3]: 5.11 (inactive) | z-score [4]: 2.64 (inactive) | z-score [5]: 0.539 (inactive) | z-score [6]: 1.27 (inactive) | z-score [7]: -0.108 | z-score [8]: 0.738 (inactive) | z-score [9]: 0.507 (inactive) | z-score [10]: 1.36

C[C@H]1C2=C3C(CC[C@H]4C(OCc5ccc(F)cc5C(F)(F)F)OC[C@](C)([C@@H]34)N(C(=O)OC(C)(C)C)C2)C(CO)C1CO (stereo not given in full)
z-score [1]: -2.8 (inactive) | composite z-score [2]: 0.687 | z-score [3]: 1.94 (inactive) | z-score [4]: 0.368 (inactive) | z-score [5]: 2.1 (inactive) | z-score [6]: 0.864 (inactive) | z-score [7]: 0.118 | z-score [8]: -0.678 (inactive) | z-score [9]: -2.59 (inactive) | z-score [10]: -1.97

C=CCNC(=O)[C@@H]1[C@H]2C(=O)O[C@H](c3ccccc3)[C@H](c3ccccc3)N2[C@H](c2ccccc2OCCO)[C@@]12C(=O)N(C(=O)OCCOC)c1ccc(C#CC3=CCCCC3)cc12
z-score [1]: 0.889 (inactive) | composite z-score [2]: -0.0075 | z-score [3]: 2.66 (inactive) | z-score [4]: 0.741 (inactive) | z-score [5]: 0.123 (inactive) | z-score [6]: 0.906 (inactive) | z-score [7]: 0.325 | z-score [8]: 1.54 (inactive) | z-score [9]: 1.44 (inactive) | z-score [10]: 1.32

C=CC1c2cc(O)c(OC)cc2CCN1Cc1sc2ccccc2c1Cl (stereo not given)
z-score [1]: -1.38 (inactive) | composite z-score [2]: 0.268 | z-score [3]: 17.9 (active) | z-score [4]: 5.17 (inactive) | z-score [5]: -0.604 (inactive) | z-score [6]: 1.41 (inactive) | z-score [7]: -0.248 | z-score [8]: -4.21 (inactive) | z-score [9]: -2.48 (inactive) | z-score [10]: -2.08
